Screening results deposited in PubChem by National Center for Advancing Translational Sciences (NCATS).
SW480 rereplic: A quantitative high throughput screen for small molecules that induce DNA re-replication in SW480 colon adenocarcinoma cells; SW480 DNA re-replication, Hoechst DNA content imaging, 48 h; Potency, µM (top dose mostly 46.1 µM), for inactives: top-dose re-replication activation, usual class: activators; 340,000 tested, 1.8% active; AID 624297, 2012; also: % of control where 0% means no effect; nearly all actives have a fitted effect of over 55% in size
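Image-based DNA-content assay: after two days of treatment, nuclei were labelled with the DNA dye Hoechst and imaged, and hits were compounds raising the count of nuclei showing high fluorescence intensity.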
p53 reactivator: qHTS assay for re-activators of p53 using a Luc reporter | H1299 p53-A138V BP100-luciferase reporter, luminescence, 24 h | 320,000 tested, 0.063% active | Potency, µM (series often up to 92.2 µM), without a hit: at the highest dose activity change, positive = activation, most hits filed as activators; also: % of control where 0% means no effect; nearly all actives have a fitted effect of over 45% in size
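p53-null H1299 cells stably carrying temperature-sensitive p53-A138V and a BP100-luciferase reporter were pinned with compounds (4-point, 1:5 series) and held 24 hrs at 37 deg C. Luminescence was read 10 min after detection reagent.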
ELG1 repair inh: qHTS screen for small molecules that inhibit ELG1-dependent DNA repair in human embryonic kidney (HEK293T) cells expressing luciferase-tagged ELG1 | HEK293T ELG1-luciferase reporter, luminescence, 16 h; DNA damage induced by 5-fluorouridine | Potency, µM (titrated, usually from 46.1 µM), for the others: at the top dose activity change, negative = inhibition, hits mostly inhibitors | 330,000 tested, 2.3% active; also: % is scaled to controls: 0 for no effect and ±100 for the full control effect; nearly all actives have a fitted effect of over 55% in size
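DMSO vehicle served as the neutral condition. Each well held 2,000 cells given 5-fluorouridine plus compound; after 16 hr at 37 °C/5% CO2, ONE-Glo was added and luciferase measured 30 min later.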
ELG1 genotoxic: qHTS screen for small molecules that induce genotoxicity in human embryonic kidney (HEK293T) cells expressing luciferase-tagged ELG1. HEK293T ELG1-luciferase reporter, luminescence, 16 h. 330,000 tested, 1.3% active. Potency, µM (series often up to 46 µM), for inactives: top-dose activity change, positive = activation, most hits filed as activators; also: % of control where 0% means no effect; nearly all actives have a fitted effect of over 60% in size
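Luminescence read-out: rising ELG1-luciferase signal, reflecting elevated ELG1 protein under genetic stress, flags genotoxic compounds. Cells were treated for 16 hr at 37 °C before ONE-Glo detection.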
A-T KAP1 phos: qHTS Assay for Identifying a Potential Treatment of Ataxia-Telangiectasia; Potency, µM (series often up to 57.5 µM), for the others: top-dose activation, most hits filed as activators; F2112 A-T fibroblasts, KAP-1 phosphorylation AlphaLISA; neocarzinostatin DNA damage 30 min before lysis; AID 485349, 2010; 320,000 tested, 0.19% active; also: % of control where 0% means no effect; nearly all actives have a fitted effect of over 45% in size
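hTERT-immortalized A-T patient fibroblasts (F2112), 500 cells/well in OPTI-MEM, 1% FBS, got compounds for 60 min, then NCS for 30 min at 37C. Lysates were then assayed for phospho-KAP-1 by AlphaLISA (anti-pKAP1 donor, anti-KAP1 acceptor beads), 6 hr at 25C.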
MCF10A rerep: A quantitative high throughput screen for small molecules that induce DNA re-replication in MCF 10a normal breast cells. Potency, µM (top dose mostly 46.1 µM), for inactives: top-dose activity, positive = re-replication, most hits filed as activators. 350,000 tested, 2.9% active. MCF 10A DNA re-replication, Hoechst nuclear intensity, 48 h; also: % of control where 0% means no effect; nearly all actives have a fitted effect of over 50% in size
* = called active by the depositor; ? = inconclusive; · = no result shown; [ ] = dose if it differs, or a comment. Most compounds without a hit are left out; they make up all but 7.1% or so of the library. Calls follow the shape of the dose curve; as a rule, active = well fitted curve in the direction sought with a large enough effect; inconclusive = small, poorly fitted or top-dose-only effect, or another doubt; inactive = no such curve, though single readings can be large; an effect the other way counts as inactive or inconclusive. Potency is read from the fitted curve at half-maximal effect.

SMILES | SW480 rereplic | p53 reactivator | ELG1 repair inh | ELG1 genotoxic | A-T KAP1 phos | MCF10A rerep
Cc1cc(C)nc(N/N=C/c2cccc([N+](=O)[O-])c2)n1 | -3% | 2% | 13% | 0% | 37% | -2%
Nc1nc(N)c(N=O)c(OCC2CCCCC2)n1 | 11% | · | ? | 18µM* | -13% | ?
CC(=O)Nc1cccc(NC(=O)CSc2ncc(-c3ccc(Cl)cc3)n2Cc2ccco2)c1 | -14% | 0% | ? | 4% | -9% | 16µM*
COc1c(F)c(F)c(C(=O)Nc2ccc(N3CCN(C(C)=O)CC3)c(Cl)c2)c(F)c1F | 15% | -3% | 23µM* | -14% | -5% | 9%
COc1ccc(-c2sc3ccccc3c2/C=C/c2ccncc2)cc1 | 1% | -3% | ? | -1% | 6% | 7.3µM*
COc1ccccc1N1C(=O)CC(Nc2ccc(N3CCOCC3)cc2)C1=O (stereo not given) | -7% | 2% | 1% | -4% | -11% | 1%
CN(C)S(=O)(=O)c1ccc2c(c1)/C(=C/c1cc3c([nH]1)CCCC3)C(=O)N2 | 10µM* | -4% | 16% | ? | -11% | ?
CS(=O)(=O)c1cccc(-c2nnc(NC(=O)c3ccc(S(=O)(=O)N4CCCC4)cc3)o2)c1 | 0% | 1% | 11% | -4% | 1% | 18%
CC1CCN(c2nc3ccc(C(=O)NCCCN4CCCCC4)cc3s2)CC1 | 18% | 11% | ? | ? | -5% | 19%
O=C(COC(=O)COc1ccccc1F)Nc1ccc2c(c1)OCO2 | -21% | -1% | 9% | 1% | 15% | -2%
COc1ccc2[nH]c(C(=O)N/N=C/c3ccc(OC)c(O)c3)cc2c1 | 12µM* | ? | ? | 11% | -10% | 2.1µM*
CN(CCOc1ccc(Cl)cc1)C(=O)c1cc(S(=O)(=O)N2CCOCC2)ccc1N1CCCC1 | -15% | 0% | ? | -3% | -3% | 6%
N#C/C(=C\c1ccc(N2CCOCC2)cc1)c1ccccc1 | 16% | ? | ? | 4.1µM* | 8% | ?
Cc1ccc(-c2cn(-c3ccccc3)c3[n+]2CCCS3)cc1 | -4% | -4% | ? | -30% | -2% | 4%
O=c1cc(NCc2ccccc2)nc2ccccn12 | -2% | 14% | ? | 10% | 4% | -1%
COc1ccc(SN=C2C(C)=CC(=O)C=C2C)cc1 | ? | -2% | ? | -7% | -4% | 26µM*
N#Cc1cc(-c2ccc(Cl)cc2)cnc1Sc1ccc(F)cc1 | 9% | 2% | -4% | 13% | 5% | 15µM*
Cc1ccc(C(=O)NCCc2nnc3ccc(SCC(=O)Nc4ccccc4F)nn23)cc1 | 16% | -4% | 11% | 2% | 8% | 8%
COc1cc(C2c3cc4c(cc3OC(NCc3ccccc3)C2C)OCO4)cc(OC)c1OC (stereo not given) | 4.6µM* | · | · | · | · | 1.6µM*
O=c1oc2ccccc2c(O)c1Cc1cc(Cl)c2cccnc2c1O | ? | 3% | ? | -5% | 12% | 5.8µM*
COc1cc(CNC[C@H]2O[C@@H](n3cnc(C(N)=O)n3)[C@H](O)[C@@H]2O)ccc1OCc1cccc(Cl)c1 | -18% | · | · | · | · | ?
COc1cc(/C=C/C(=O)c2ccc([N+](=O)[O-])o2)ccc1O | 0.058µM* | -28% | ? | ? | -15% | ?
COc1ccc(S(=O)(=O)N2CCC(C(=O)N[C@@H](C)C(=O)NCc3ccncc3)CC2)cc1 | -5% | 0% | 1% | 4% | 4% | -2%
COc1ccc(-c2cc(Cl)cc3c(=O)c4ccccc4n(C)c23)cc1F | 18µM* | 11% | -8% | -2% | 33% | ?
CCN1C(=O)[C@@H]2[C@@H](c3ccc(-c4ccc(F)cc4)cc3)N3CCCC[C@@]3(C(=O)OC)[C@@H]2C1=O | -6%[9.22 µM] | -9% | ? | -4% | 7% | ?
SMILES | SW480 rereplic | p53 reactivator | ELG1 repair inh | ELG1 genotoxic | A-T KAP1 phos | MCF10A rerep
O=C(CNc1n[nH]c(=O)[nH]c1=O)N/N=C/C1CC=CCC1 (stereo not given) | 18% | 1% | 0% | 1% | 32µM* | 2%
O=C(COc1ccc(F)cc1)NCC1(N2CCCCC2)CCCCC1 | 2% | 0% | 30% | 1% | -8% | 11%
CC(C)NC(=O)c1ccc(COc2cc(Cl)ccc2Cl)o1 | -7% | -5% | ? | -1% | 1% | 15%
O=C(CSc1nc2ccccc2s1)N1N=C(c2cccs2)CC1c1ccc(F)cc1 (stereo not given) | 0% | -7% | -1% | 0% | 1% | 16µM*
Cc1ccc(S(=O)(=O)Nc2ccnc3ccccc23)cc1 | -5% | -1% | -12% | -1% | 1% | 8%
Cc1ccccc1-c1cc(=O)c2c(O)cccc2o1 | -9% | 6% | 16% | 0% | 40µM* | -10%
C=CC(=O)N(CCC)C(c1ccccc1)c1ccccc1OC (stereo not given) | 0% | -9% | -2% | -5% | 14% | ?
Cc1ccc(CCNC(=O)c2nnc(CS(=O)(=O)c3ccccc3)o2)cc1 | -2% | · | 0% | 3% | 6% | 0%
OCCNc1cc(-n2nc(-c3ccccc3)cc2-c2ccccc2)ncn1 | -5% | -2% | 16µM* | -1% | 2% | 9%
COc1cc(Nc2nc3c(N)cc(C(F)(F)F)cc3nc2-c2ccccc2)cc(OC)c1OC | -3% | · | · | · | · | -5%
CCSc1nc(N)nc2c1ncn2C1OC(CO)C(O)C1O (stereo not given) | -10% | · | · | · | · | -4%
CN(C)c1ccccc1C(=O)c1ccccc1N(C)C | 8.2µM* | ? | ? | 21µM* | 4% | 4.1µM*
CCOC(=O)C(=O)Nc1nc(-c2ccccc2)c(-c2ccccc2)o1 | 0% | -6% | 1% | 0% | 0% | 17%
Cc1ccc(-c2nnc(Nc3ccc(C(=O)N(C)C)cc3)c3ccccc23)cc1S(=O)(=O)NCC1CCCO1 (stereo not given) | -7% | 16% | 21µM* | -5% | 3% | 29%
O=C(O)CC(c1ccc(Br)cc1)N1Cc2ccccc2C1=O (stereo not given) | -3% | -6% | -10% | -7% | -14% | 0%
NC(=O)c1cc(S(=O)(=O)NCc2cccs2)cs1 | -10% | 7% | ? | 2%[9.26 µM] | -2% | -5%
